Data: PubChem BioAssay (NCI)
Values joined by “and” are separate entries in the source; they are usually repeats but may differ in a detail not shown here. Identical values can stand only once. About 83,000 compounds went through this panel and 20% of them were active in at least one assay; those are over-represented in the sample as a whole.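 Growth was measured after 48 h exposure to one concentration of compound in 96-well plates. Values under 10 count as active.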 Active and inactive are the calls of the source.

test system: HCT-15 colon; assay: NCI-60 one-dose screen, 48 h (100 = growth as untreated, 0 = no growth, -100 = all killed); conditions: 10 µM unless noted

Compound	growth
Nc1nc2ncc(CNc3ccc(C(=O)N[C@@H](CCc4nn[nH]n4)C(=O)O)cc3)nc2c(=O)[nH]1	104% (inactive) and 103% (inactive)
Oc1c(Cl)cc(Cl)cc1Sc1cc(Cl)cc(Cl)c1O	8.23% (active) and 78.1% (inactive)
O=S1(=O)CC(Br)C(Br)C1 (stereo not drawn)	49.1% (inactive) and 61.1% (inactive)
CN(C)c1ccc2nc3ccc(N)cc3[n+](-c3ccccc3)c2c1	90.7% (inactive) and 18.7% (inactive)

test system: HT29 colon; assay: as above; conditions: 10 µM unless noted

Compound	growth
COc1cc2c(c(OC)c1OC)-c1ccc(OC)c(=O)cc1[C@@H](NC(C)=O)CC2	9.16% (active) and 7.29% (active) and -16.8% (active)
CCN(CC)CCCC(CNc1ccnc2cc(Cl)ccc12)c1ccc(Cl)cc1 (stereo not drawn)	3.38% (active) and -5.84% (active)
N#CCCOc1ccccc1	100% (inactive)
CCN(CC)C(=S)SSC(=S)N(CC)CC	68.5% (inactive) and 94.4% (inactive)
CCN(CC)CCOc1ccc2c(c1)C(=O)c1cc(OCCN(CC)CC)ccc1-2	8.16% (active) and 6.92% (active)
O=S(=O)(Nc1ccccc1)C1CCCCC1	99.1% (inactive) and 99.6% (inactive)
Nc1ncnc2c1ncn2C1CC(O)C(CO)O1 (stereo not drawn)	109% (inactive) and 115% (inactive)
CCCCCCCCCCCCCCCc1cc(O)ccc1N	105% (inactive) and 107% (inactive)
O=[N+]([O-])c1ccc(/C=N\NC(=S)Nc2ccc(F)cc2)cc1	93.9% (inactive) and 95.1% (inactive)
CN1CCN(CCC=C2c3ccccc3Sc3ccc(S(=O)(=O)N(C)C)cc32)CC1	4.86% (active) and 4.22% (active)
c1ccc2cc(C[n+]3ccn(Cc4ccc5ccccc5n4)c3)ccc2c1	-30.7% (active) and 10.7% (inactive)
COc1ccc(Cn2c(NCCN=C(N)N)nc(=O)n(Cc3ccc(F)cc3)c2=O)cc1	101% (inactive) and 100% (inactive)
O=C(N/N=C/c1cccc2ccccc12)C1CC1	102% (inactive) and 110% (inactive)
Cn1c(=O)n(-c2ccc(C(C)(C)C#N)cc2)c2c3cc(-c4cnc5ccccc5c4)ccc3ncc21	4.74% (active) and -10.5% (active)
Cc1ccc(S(=O)(=O)Nc2ccc3cc([N+](=O)[O-])ccc3c2[N+](=O)[O-])cc1	93.3% (inactive) and 114% (inactive)
Nc1ccccc1Nc1ccccc1	118% (inactive) and 97.4% (inactive)
Cn1cnc([N+](=O)[O-])c1Sc1ncnc2nc[nH]c12	59.4% (inactive) and 73.2% (inactive)
Oc1c(Cl)cc(Cl)cc1Sc1cc(Cl)cc(Cl)c1O	66.2% (inactive) and 15.8% (inactive) and 108% (inactive)
CN(C)c1ccc2nc3ccc(N)cc3[n+](-c3ccccc3)c2c1	32.5% (inactive) and 24.4% (inactive)
